From ChEMBL document CHEMBL1961873, “Compounds: GSK PKIS; Assays: Nanosyn kinase panel” (2012) come the findings set out here.

For assay [1], the target named is T1, Inhibitor of nuclear factor kappa-B kinase subunit epsilon (Homo sapiens) (UniProt Q14164).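 Also: reported values are averaged percent inhibition figures against human IKKε.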
T1 sequence (whole entry): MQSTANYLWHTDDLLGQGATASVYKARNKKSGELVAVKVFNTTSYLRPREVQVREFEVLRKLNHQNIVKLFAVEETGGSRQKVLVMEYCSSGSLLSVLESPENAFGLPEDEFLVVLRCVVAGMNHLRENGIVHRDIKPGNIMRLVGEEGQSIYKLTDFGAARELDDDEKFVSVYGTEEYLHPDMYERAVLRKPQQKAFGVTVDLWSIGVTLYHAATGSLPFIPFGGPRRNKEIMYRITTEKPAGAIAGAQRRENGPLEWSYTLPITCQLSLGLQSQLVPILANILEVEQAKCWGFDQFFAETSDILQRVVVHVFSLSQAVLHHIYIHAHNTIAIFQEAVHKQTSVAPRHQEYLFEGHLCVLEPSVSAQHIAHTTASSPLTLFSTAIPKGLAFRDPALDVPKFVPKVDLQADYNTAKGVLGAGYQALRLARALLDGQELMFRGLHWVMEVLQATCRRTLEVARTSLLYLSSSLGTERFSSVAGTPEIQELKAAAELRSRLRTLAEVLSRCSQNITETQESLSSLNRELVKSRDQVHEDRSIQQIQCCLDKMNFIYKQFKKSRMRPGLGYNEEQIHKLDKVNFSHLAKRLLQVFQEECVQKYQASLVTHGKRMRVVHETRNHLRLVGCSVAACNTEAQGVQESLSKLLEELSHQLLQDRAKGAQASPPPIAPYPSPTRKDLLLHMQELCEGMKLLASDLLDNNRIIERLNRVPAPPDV
The conditions noted are these: at 1 µM.

The target of assay [2] is T2, Serine/threonine-protein kinase Nek1 (Homo sapiens) (UniProt Q96PY6).
T2 sequence (whole entry): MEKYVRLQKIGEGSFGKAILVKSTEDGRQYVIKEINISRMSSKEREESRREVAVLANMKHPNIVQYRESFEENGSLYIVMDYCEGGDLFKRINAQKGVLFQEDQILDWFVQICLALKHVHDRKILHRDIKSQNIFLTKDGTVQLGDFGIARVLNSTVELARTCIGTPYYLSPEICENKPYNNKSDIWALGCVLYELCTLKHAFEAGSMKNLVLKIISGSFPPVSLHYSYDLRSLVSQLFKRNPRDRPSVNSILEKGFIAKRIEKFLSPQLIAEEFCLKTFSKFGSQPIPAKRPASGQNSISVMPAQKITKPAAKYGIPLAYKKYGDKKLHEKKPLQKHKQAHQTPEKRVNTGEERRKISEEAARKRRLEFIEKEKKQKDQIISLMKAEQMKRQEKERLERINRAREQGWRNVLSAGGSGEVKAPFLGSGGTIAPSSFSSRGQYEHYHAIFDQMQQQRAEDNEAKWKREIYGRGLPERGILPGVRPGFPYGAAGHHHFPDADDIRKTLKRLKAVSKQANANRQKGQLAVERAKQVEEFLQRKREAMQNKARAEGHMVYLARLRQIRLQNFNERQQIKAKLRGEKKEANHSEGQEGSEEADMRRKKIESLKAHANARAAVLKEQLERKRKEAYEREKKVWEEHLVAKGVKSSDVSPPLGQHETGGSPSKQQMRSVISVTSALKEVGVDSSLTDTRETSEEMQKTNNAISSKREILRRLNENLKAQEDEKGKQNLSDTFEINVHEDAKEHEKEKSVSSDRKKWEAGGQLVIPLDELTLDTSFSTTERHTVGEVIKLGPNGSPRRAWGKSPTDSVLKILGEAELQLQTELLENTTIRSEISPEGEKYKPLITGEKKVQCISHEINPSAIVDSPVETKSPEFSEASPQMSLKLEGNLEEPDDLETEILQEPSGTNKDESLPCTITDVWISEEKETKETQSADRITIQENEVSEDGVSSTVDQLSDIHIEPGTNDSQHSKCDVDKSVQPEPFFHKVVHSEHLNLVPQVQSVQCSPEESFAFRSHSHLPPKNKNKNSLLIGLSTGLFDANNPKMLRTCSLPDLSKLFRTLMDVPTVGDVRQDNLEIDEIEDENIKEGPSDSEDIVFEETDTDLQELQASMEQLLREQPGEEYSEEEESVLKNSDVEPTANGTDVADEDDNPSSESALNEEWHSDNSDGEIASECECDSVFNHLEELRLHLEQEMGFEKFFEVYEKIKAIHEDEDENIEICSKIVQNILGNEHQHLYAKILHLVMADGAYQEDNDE
The conditions noted are these: at 0.1 µM.

Assay [3] addresses T2, Serine/threonine-protein kinase Nek1 (Homo sapiens). The conditions noted are these: at 1 µM.
Assay [4] concerns the target T3, Serine/threonine-protein kinase Nek2 (Homo sapiens) (UniProt P51955).
T3 sequence (whole entry): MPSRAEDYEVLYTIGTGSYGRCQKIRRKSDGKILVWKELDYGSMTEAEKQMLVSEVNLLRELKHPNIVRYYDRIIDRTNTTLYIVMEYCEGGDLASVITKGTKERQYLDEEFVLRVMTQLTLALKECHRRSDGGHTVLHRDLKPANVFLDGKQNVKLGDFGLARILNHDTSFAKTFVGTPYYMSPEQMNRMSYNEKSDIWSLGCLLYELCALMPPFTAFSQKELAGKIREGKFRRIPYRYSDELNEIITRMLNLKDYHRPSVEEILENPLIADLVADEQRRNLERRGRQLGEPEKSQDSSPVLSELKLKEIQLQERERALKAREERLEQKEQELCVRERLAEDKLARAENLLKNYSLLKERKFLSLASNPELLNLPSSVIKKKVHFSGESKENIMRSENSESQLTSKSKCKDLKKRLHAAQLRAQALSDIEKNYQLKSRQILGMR
The conditions noted are these: at 0.1 µM.

Assay [5] concerns the target T3, Serine/threonine-protein kinase Nek2 (Homo sapiens). The conditions noted are these: at 1 µM.
Assay [6] concerns the target Serine/threonine-protein kinase Nek6 (Homo sapiens) (UniProt Q9HC98). The conditions noted are these: at 0.1 µM.
Assay [7] has the same target. The conditions noted are these: at 1 µM.
For assay [8], the target named is Serine/threonine-protein kinase Nek7 (Homo sapiens) (UniProt Q8TDX7). The conditions noted are these: at 0.1 µM.
Sequence of Serine/threonine-protein kinase Nek7 (Homo sapiens) (Q8TDX7 whole entry, looked up): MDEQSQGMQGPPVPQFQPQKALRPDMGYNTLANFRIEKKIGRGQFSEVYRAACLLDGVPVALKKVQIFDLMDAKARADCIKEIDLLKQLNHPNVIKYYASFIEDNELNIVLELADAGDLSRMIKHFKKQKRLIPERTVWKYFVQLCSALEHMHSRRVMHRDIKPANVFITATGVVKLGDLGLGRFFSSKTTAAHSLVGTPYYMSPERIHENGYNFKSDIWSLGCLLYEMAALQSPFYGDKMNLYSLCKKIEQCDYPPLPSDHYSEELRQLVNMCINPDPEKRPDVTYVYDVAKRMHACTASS
Assay [9] shares this target. The conditions noted are these: at 1 µM.
Assay [10] deals with T4, Serine/threonine-protein kinase Nek9 (Homo sapiens) (UniProt Q8TD19).
T4 sequence (whole entry): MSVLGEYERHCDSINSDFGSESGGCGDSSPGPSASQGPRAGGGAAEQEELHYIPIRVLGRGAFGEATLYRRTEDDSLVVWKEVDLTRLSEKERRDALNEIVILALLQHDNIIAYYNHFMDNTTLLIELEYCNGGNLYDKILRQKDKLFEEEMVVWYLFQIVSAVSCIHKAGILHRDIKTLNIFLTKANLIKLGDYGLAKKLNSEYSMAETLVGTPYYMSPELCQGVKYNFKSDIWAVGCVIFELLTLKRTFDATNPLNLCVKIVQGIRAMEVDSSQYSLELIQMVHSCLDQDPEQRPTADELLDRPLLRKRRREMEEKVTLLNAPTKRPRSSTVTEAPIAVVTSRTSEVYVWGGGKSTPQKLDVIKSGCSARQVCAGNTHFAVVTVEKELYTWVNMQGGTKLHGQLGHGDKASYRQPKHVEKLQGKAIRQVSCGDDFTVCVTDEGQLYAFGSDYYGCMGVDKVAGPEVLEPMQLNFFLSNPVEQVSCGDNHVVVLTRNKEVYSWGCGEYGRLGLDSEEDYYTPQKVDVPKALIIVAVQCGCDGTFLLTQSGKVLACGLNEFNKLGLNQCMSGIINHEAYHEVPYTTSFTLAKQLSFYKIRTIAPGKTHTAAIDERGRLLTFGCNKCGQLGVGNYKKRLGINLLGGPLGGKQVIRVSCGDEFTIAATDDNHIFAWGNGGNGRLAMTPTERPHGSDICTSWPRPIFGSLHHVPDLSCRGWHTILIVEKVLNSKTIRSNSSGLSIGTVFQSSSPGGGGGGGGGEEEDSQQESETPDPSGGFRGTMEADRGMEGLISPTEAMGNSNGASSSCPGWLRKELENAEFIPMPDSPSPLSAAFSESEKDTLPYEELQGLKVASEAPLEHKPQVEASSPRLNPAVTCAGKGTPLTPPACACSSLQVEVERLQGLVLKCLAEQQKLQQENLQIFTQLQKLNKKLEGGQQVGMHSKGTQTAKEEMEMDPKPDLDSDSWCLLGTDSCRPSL
The conditions noted are these: at 0.1 µM.

Assay [11] deals with T4, Serine/threonine-protein kinase Nek9 (Homo sapiens). The conditions noted are these: at 1 µM.
Assay [12] addresses Serine/threonine-protein kinase PLK1 (Homo sapiens) (UniProt P53350). The conditions noted are these: at 0.1 µM.
Assay [13] shares this target. The conditions noted are these: at 1 µM.
Assay [14] concerns the target T5, Dual specificity protein kinase TTK (Homo sapiens) (UniProt P33981).
T5 sequence (whole entry): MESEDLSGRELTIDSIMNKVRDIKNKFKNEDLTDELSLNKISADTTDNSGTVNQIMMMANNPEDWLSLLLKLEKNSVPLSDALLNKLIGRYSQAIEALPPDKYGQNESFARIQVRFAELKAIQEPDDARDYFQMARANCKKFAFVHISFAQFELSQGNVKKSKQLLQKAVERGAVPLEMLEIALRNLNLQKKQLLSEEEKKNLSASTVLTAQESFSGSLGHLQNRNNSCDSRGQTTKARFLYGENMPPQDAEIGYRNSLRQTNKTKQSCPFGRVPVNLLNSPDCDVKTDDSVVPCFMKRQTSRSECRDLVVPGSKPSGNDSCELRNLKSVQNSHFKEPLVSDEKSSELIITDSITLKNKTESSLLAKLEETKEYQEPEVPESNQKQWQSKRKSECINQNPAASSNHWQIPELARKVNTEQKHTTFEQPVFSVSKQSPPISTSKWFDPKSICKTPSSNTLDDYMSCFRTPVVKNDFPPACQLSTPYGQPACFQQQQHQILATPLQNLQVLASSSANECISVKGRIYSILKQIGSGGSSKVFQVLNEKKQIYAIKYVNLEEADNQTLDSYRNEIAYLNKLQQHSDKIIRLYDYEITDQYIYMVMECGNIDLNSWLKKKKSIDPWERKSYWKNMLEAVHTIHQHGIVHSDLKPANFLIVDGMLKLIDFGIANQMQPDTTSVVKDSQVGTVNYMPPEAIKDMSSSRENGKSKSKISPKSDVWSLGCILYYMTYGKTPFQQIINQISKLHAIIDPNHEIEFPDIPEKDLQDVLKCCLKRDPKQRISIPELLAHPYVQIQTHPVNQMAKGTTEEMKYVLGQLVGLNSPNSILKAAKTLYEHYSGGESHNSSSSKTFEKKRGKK
The conditions noted are these: at 0.1 µM.

The test system of assay [15] is T6, Receptor-type tyrosine-protein kinase FLT3 (Homo sapiens), P36888 [D835Y].
T6 sequence (whole entry): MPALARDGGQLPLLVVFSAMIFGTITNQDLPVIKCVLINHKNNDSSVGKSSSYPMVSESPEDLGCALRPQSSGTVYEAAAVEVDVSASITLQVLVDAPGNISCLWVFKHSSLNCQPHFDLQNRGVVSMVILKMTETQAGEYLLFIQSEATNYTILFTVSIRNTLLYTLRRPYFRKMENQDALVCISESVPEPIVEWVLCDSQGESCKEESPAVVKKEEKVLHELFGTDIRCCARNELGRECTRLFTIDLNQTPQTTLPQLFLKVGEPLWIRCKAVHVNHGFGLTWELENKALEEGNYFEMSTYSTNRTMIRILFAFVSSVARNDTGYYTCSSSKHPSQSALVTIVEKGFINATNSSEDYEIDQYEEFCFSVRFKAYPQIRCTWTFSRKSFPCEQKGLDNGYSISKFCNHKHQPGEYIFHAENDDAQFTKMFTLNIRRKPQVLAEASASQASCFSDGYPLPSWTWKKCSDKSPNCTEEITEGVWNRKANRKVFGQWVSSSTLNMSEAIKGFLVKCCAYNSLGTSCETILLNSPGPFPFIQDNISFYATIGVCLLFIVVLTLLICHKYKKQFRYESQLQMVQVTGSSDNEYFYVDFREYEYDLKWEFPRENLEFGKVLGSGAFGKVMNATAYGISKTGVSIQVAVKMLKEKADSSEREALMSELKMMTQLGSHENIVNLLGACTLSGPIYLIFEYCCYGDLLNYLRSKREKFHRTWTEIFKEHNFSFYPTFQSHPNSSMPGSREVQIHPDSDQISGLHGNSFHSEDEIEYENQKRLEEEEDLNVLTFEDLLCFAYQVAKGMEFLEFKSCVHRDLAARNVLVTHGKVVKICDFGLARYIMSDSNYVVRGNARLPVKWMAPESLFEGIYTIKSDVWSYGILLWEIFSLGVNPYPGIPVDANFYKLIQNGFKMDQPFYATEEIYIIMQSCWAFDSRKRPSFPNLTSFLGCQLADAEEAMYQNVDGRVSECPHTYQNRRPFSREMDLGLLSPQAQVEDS
The conditions noted are these: at 1 µM.

The target in assay [16] is Vascular endothelial growth factor receptor 3 (Homo sapiens) (UniProt P35916). The conditions noted are these: at 0.1 µM.
Sequence of Vascular endothelial growth factor receptor 3 (Homo sapiens) (P35916 whole entry): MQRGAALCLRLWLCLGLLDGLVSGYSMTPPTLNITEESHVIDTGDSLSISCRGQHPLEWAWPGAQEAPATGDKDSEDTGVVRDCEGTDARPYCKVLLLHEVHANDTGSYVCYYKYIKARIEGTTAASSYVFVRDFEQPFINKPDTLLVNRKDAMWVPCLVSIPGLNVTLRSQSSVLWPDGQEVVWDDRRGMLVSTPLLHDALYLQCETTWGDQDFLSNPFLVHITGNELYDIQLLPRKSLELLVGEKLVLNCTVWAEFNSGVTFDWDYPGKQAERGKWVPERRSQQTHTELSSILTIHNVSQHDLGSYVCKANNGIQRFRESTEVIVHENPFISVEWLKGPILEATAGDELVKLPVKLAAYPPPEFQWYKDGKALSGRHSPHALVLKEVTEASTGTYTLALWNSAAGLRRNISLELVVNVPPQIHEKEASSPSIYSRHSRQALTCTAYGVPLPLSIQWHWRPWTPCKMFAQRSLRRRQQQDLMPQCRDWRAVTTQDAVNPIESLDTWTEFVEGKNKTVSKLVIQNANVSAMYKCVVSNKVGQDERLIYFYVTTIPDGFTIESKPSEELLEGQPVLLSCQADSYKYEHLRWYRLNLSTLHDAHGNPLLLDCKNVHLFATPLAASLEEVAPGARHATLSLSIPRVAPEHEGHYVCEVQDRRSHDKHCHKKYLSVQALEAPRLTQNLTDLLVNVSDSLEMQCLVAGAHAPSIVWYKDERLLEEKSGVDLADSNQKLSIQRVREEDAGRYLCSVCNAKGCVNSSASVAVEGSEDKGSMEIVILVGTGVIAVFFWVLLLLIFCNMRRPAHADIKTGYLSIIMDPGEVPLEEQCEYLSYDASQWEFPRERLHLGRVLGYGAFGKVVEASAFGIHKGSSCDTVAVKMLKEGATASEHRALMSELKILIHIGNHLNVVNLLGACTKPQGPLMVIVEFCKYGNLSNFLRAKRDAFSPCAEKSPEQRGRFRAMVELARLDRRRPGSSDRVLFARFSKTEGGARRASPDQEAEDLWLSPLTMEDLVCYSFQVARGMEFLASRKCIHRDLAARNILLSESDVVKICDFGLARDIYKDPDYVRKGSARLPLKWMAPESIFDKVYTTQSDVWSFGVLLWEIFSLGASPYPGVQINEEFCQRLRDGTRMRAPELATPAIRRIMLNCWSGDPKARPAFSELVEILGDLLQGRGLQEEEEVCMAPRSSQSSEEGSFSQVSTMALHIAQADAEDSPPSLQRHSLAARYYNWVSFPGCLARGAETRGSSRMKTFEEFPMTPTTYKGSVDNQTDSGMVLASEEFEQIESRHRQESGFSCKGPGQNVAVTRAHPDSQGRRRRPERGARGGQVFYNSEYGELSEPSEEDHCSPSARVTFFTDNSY
Assay [17] shares this target. The conditions noted are these: at 1 µM.
Assay [18] has as its target Macrophage colony-stimulating factor 1 receptor (Homo sapiens) (UniProt P07333). The conditions noted are these: at 0.1 µM.
Assay [19] shares this target. The conditions noted are these: at 1 µM.
Assay [20] has as its target Tyrosine-protein kinase Fyn (Homo sapiens) (UniProt P06241). The conditions noted are these: at 0.1 µM.

Sequence of Macrophage colony-stimulating factor 1 receptor (Homo sapiens) (P07333 whole entry): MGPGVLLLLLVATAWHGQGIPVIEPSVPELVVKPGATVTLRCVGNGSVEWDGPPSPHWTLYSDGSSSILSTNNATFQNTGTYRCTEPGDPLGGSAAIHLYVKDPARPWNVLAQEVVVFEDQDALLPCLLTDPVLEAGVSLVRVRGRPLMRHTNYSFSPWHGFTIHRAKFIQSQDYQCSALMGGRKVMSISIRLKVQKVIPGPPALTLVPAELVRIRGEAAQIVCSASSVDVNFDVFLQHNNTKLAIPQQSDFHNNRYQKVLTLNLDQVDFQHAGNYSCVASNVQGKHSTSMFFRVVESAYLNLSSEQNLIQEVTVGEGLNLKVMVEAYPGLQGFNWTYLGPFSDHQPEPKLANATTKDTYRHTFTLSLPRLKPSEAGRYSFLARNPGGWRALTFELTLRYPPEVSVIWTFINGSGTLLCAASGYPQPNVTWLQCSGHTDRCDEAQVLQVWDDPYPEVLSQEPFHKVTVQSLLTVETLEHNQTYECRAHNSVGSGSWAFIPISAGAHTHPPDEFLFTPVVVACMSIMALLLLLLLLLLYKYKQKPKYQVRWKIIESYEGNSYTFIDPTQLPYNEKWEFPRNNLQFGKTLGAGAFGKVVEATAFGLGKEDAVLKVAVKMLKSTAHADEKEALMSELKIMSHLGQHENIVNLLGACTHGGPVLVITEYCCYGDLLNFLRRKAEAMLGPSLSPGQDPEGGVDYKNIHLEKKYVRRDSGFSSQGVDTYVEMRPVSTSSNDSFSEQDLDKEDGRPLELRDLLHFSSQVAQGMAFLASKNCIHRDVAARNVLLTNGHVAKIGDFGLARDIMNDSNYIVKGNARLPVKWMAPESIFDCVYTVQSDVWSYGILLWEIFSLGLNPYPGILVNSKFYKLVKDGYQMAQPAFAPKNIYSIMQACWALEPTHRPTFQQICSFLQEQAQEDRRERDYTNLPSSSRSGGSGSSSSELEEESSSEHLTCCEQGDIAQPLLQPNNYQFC
Sequence of Serine/threonine-protein kinase PLK1 (Homo sapiens) (P53350 whole entry): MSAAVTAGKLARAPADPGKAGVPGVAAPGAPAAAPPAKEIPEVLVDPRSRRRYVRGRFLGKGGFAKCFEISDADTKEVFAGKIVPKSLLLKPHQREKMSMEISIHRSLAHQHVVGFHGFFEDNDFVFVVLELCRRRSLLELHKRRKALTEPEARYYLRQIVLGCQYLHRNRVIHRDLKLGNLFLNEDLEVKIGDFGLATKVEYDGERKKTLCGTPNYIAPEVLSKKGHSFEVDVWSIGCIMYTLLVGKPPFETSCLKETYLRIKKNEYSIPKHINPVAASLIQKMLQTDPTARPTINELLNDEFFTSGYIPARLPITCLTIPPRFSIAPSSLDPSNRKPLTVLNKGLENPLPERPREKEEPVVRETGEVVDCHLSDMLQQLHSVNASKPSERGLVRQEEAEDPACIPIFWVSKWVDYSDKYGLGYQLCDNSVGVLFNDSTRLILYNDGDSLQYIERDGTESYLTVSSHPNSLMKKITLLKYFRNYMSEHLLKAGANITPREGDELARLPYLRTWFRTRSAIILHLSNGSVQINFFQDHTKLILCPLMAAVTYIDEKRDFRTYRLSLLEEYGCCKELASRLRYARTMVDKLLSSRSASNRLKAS
Sequence of Serine/threonine-protein kinase Nek6 (Homo sapiens) (Q9HC98 whole entry): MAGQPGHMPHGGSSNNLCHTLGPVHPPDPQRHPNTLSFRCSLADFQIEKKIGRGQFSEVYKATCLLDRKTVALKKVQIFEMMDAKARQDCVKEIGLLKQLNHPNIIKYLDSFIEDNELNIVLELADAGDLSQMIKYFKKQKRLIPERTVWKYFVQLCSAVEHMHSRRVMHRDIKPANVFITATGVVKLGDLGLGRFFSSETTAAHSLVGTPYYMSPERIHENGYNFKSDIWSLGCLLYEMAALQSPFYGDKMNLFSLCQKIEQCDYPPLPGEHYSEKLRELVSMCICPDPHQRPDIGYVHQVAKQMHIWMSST
Sequence of Tyrosine-protein kinase Fyn (Homo sapiens) (P06241 2-537 limits assumed): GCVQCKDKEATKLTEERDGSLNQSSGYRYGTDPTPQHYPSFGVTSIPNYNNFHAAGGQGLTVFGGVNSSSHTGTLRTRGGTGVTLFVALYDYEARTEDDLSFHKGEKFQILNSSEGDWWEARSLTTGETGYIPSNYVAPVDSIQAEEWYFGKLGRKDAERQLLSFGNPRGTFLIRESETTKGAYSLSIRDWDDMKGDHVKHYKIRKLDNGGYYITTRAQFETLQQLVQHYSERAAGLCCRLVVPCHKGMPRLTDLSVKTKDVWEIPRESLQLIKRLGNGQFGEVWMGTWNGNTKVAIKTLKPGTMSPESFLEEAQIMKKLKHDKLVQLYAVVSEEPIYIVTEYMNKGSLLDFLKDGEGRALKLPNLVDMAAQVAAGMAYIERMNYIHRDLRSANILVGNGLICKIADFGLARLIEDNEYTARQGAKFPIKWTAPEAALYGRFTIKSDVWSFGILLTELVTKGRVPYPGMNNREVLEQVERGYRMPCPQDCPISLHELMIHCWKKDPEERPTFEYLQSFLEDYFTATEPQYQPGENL

Consider `COc1ccc(-c2nn3ncccc3c2-c2ccnc(Nc3ccc(F)c(F)c3)n2)cc1`, for which the inhibition in assay [1] is 88.2%; in assay [2], 1.08%; in [3] it was 2.15%; in [4], 3.89%; in assay [5], 2.89%; in assay [6], 3.33%. The inhibition stood at 5.18% in assay [7]; 3.7% in assay [8]; 4.42% in assay [9]; 7.45% in assay [10]; 7.17% in assay [11]; 1.8% in assay [12]. In addition, the inhibition in [13] was 2.27%; in [14], 15.1%; in assay [15] it was 2.1%; in assay [16], 4.09%; in assay [17], 8.94%; in assay [18], 5.19%. The figures for the inhibition in assay [19] and in assay [20] were 14.8% and 2.85%, respectively.
